PMC5540273 (PLoS ONE, 2017)

system: TAOK2; conditions: concentration: 1 μM, replicates: in singlicate; n = 1
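Note: KINOMEscan kinase panel screen.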

SMILES | %Inh [%]
c1ccc(-c2n[nH]cc2Nc2ccnc3ccccc23)nc1 [GW694077] | 21
Oc1cc(Nc2ccnc3cc(I)ccc23)ccc1F [GW552771] | 0
COc1ccc(Nc2nccc(N3CCC(NC(=O)Nc4cccc(OC)c4)C3)n2)cc1 (centres unmarked) [GSK1379742] | 0
COc1cc(Nc2nccc(-c3c(-c4cccc(NC(=O)c5c(F)cccc5F)c4)nn4ccccc34)n2)cc(OC)c1OC [GSK323521] | 0
c1ccc(-c2cnc3nccnn23)cc1 [AH20685] | 0
C[C@@H](Oc1cc(-n2cnc3cc(-c4ccnc(NCCS(C)(=O)=O)c4)ccc32)sc1C(N)=O)c1ccccc1Cl [GSK907232] | 0
COc1cc(Nc2ncc3c(C)nc(-c4cc5ccccc5[nH]4)n3n2)cc(OC)c1OC [GW869516] | 0
Cl.c1ccc(-c2ccc3c(Nc4ccc5[nH]ncc5c4)ccnc3c2)nc1 [GW440137] | 0
Cl.c1ccc(-c2ccc3c(Nc4ccc5[nH]ccc5c4)ccnc3c2)nc1 [GW440138] | 0
Cl.NC(=O)c1cccc(Nc2nccc(Nc3ccc(Oc4c(Cl)cccc4Cl)c(Cl)c3)n2)c1 [GW659009] | 0
O=C(Nc1ccccc1F)NC1CCN(c2ccnc(Nc3ccc(F)cc3)n2)CC1 [GSK1379800] | 0
COc1ccc(-c2coc3ccc(-c4nnc(SCc5ccc(OC)c(C(F)(F)F)c5)o4)cc23)cc1 | 0
Clc1ccc(-c2nn3ncccc3c2-c2ccnc(Nc3ccc4c(c3)OCCO4)n2)cc1 [GW829116] | 19
CC(C)c1nc(-c2cccc(NS(=O)(=O)c3c(F)cccc3F)c2F)c(-c2ccnc(Nc3ccc(N4CCOCC4)nc3)n2)s1 [GSK2008607] | 71
C[C@@H]1CC[C@@H](C(=O)Nc2ccccc2)CN1c1cc(-c2ccc3c(N)n[nH]c3c2)nc(N)n1 [GSK2286062] | 0
COc1ccc(CNC(=O)NC2CCN(c3ccnc(Nc4ccc(F)cc4)n3)CC2)cc1 [GSK1379788] | 0

system: TAOK3; conditions: concentration: 1 μM, replicates: in singlicate; n = 1

SMILES | %Inh [%]
c1ccc(Oc2ccc(Nc3ccnc4cc(-c5ccc(CNCCN6CCOCC6)o5)ccc34)cc2)nc1 [GW567145] | 0
Cn1cc(-c2[nH]c3cc(NC(=O)[C@H](N)C4CCCCC4)cc4c3c2C=NNC4=O)cn1 | 0
O=C(Nc1cccc(-c2nn3ccccc3c2-c2ccnc(Nc3cccc(F)c3)n2)c1)c1c(F)ccc(F)c1Cl [GSK357952] | 34
Cc1ccc(C)c(NC(=O)NC2CCN(c3ccnc(Nc4ccc(F)cc4)n3)C2)c1 (centres unmarked) [GSK1379720] | 0
O=C(Nc1n[nH]c2cc(-c3ccoc3)ccc12)C1CC1 [SB-738481] | 15
COc1cccc(C(=O)Nc2cccc(Oc3ccc4nc(NC(=O)C5CC5)cn4n3)c2)c1 | 0
Cc1ccc(S(=O)(=O)Nc2ccc(Nc3nccc(Nc4cccc5[nH]ncc45)n3)cc2)cc1 [GSK581271] | 0
CN(C)Cc1ccc(-c2ccc3c(Nc4ccc(Oc5ccccn5)cc4)ccnc3c2)o1 [GW567148] | 0
Nc1ncc(-c2ccc3nccc(-c4ccncc4)c3c2)cc1S(=O)(=O)N1CCOCC1 [GSK1627798] | 0
CC(=O)Nc1nc2cnc(Nc3cc(NC(=O)c4cccc(C5(C#N)CC5)c4Cl)ccc3C)nc2s1 | 0
Cl.Cl.NCC(NC(=O)c1cc(-c2ccccc2)c(-c2ccnc3[nH]ccc23)s1)c1ccccc1 (centres unmarked) [GSK1321561] | 0
COc1cccc(C2=C(Nc3ccc(Cl)c(C(=O)O)c3)C(=O)NC2=O)c1 [SB-390769] | 100
O=c1[nH]cc(-c2ccc(N3CCOCC3)cc2)c2sc(-c3cn[nH]c3)cc12 [GSK2276055] | 21
Cn1cc(-c2ccc3c(c2)CCN3C(=O)Cc2cccc(F)c2)c2c(N)ncnc21 [GSK2603358] | 0
CN1CCN(CCCNc2nccc(-c3c(-c4ccc(F)cc4)nn4cc(C(F)(F)F)ccc34)n2)CC1 [GW621581] | 8
Cc1ccc(C(=O)Nc2ccc(Nc3ccnc4cc(-c5nccs5)ccc34)cc2O)cc1.Cl [GW494702] | 0
CC(C)(C)c1ccc2nccc(Nc3cccc(O)c3)c2c1 [GW856795] | 59
Nc1n[nH]c2cnc(-c3ccccc3)cc12 [SB-642124] | 7
CCc1ccc(-c2ccc3c(c2)-c2c(cnn2C)S(=O)(=O)N3C)cc1 | 0

SMILES | %Inh [%]
O=C(Nc1n[nH]c2nc(-c3ccc(O)cc3)ccc12)C1CC1 [SB-710363] | 95.9
CC(=O)N1CCN(c2ccc(Nc3nccc(-c4sc(C(C)C)nc4-c4cccc(NS(=O)(=O)c5cccc(Cl)c5)c4)n3)cn2)CC1 [GSK1660437] | 3
c1ccc(-c2n[nH]cc2Nc2ccnc3ccccc23)nc1 [GW694077] | 10
Oc1cc(Nc2ccnc3cc(I)ccc23)ccc1F [GW552771] | 0
COc1ccc(Nc2nccc(N3CCC(NC(=O)Nc4cccc(OC)c4)C3)n2)cc1 (centres unmarked) [GSK1379742] | 0
COc1cc(Nc2nccc(-c3c(-c4cccc(NC(=O)c5c(F)cccc5F)c4)nn4ccccc34)n2)cc(OC)c1OC [GSK323521] | 0
c1ccc(-c2cnc3nccnn23)cc1 [AH20685] | 0
C[C@@H](Oc1cc(-n2cnc3cc(-c4ccnc(NCCS(C)(=O)=O)c4)ccc32)sc1C(N)=O)c1ccccc1Cl [GSK907232] | 0
COc1cc(Nc2ncc3c(C)nc(-c4cc5ccccc5[nH]4)n3n2)cc(OC)c1OC [GW869516] | 0
Cl.c1ccc(-c2ccc3c(Nc4ccc5[nH]ncc5c4)ccnc3c2)nc1 [GW440137] | 0
Cl.c1ccc(-c2ccc3c(Nc4ccc5[nH]ccc5c4)ccnc3c2)nc1 [GW440138] | 0
Cl.NC(=O)c1cccc(Nc2nccc(Nc3ccc(Oc4c(Cl)cccc4Cl)c(Cl)c3)n2)c1 [GW659009] | 8
O=C(Nc1ccccc1F)NC1CCN(c2ccnc(Nc3ccc(F)cc3)n2)CC1 [GSK1379800] | 0
COc1ccc(-c2coc3ccc(-c4nnc(SCc5ccc(OC)c(C(F)(F)F)c5)o4)cc23)cc1 | 0
Clc1ccc(-c2nn3ncccc3c2-c2ccnc(Nc3ccc4c(c3)OCCO4)n2)cc1 [GW829116] | 0
CC(C)c1nc(-c2cccc(NS(=O)(=O)c3c(F)cccc3F)c2F)c(-c2ccnc(Nc3ccc(N4CCOCC4)nc3)n2)s1 [GSK2008607] | 19
C[C@@H]1CC[C@@H](C(=O)Nc2ccccc2)CN1c1cc(-c2ccc3c(N)n[nH]c3c2)nc(N)n1 [GSK2286062] | 10
COc1ccc(CNC(=O)NC2CCN(c3ccnc(Nc4ccc(F)cc4)n3)CC2)cc1 [GSK1379788] | 0
